Laboratory results taken from PubChem BioAssay AID2066 (NMMLSC, 2009).
About 50 (0.02%) of roughly 320,000 compounds were called active.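 Rule for the calls: active = GFP response relative to DMSO above a set limit, near screen average plus 3 SD (cut at about 150% in these data); inconclusive = fewer than 70 cells counted for the yeast strain; inactive = the rest.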 The full list was thinned out, with actives kept by preference.

Test: modulators of AGP1-GFP expression in yeast TOR pathway, primary screen, cell-based, multiplex flow cytometry, S. cerevisiae, MLPCN library (AID 2066);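 note: median GFP channel fluorescence of the gated AGP1 strain per well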
Conditions: 3 h, at 10 µM, active compounds read high, GFP as percent of DMSO wells

GFP response vs DMSO, inactive:
O=C(O)c1cccc(S(=O)(=O)N2CC=C(c3ccccc3)CC2)c1 101%
CCOC(=O)N1CCC(NC(=O)CN2C(=O)COc3ccc(C(C)(C)C)cc32)CC1 88.7%
O=C1c2ccccc2C(=O)N1CC1c2ccccc2CCN1S(=O)(=O)c1ccccc1 (configuration not stated) 96.4%
CC(=O)Nc1ccc(Nc2nc3c(S(=O)(=O)c4ccc(C)c(C)c4)nnn3c3ccccc23)cc1 100%
CC(c1ccccn1)N(C)C(=O)c1ccc2nc(Cc3cccc(Cl)c3)oc2c1 (configuration not stated) 103%
CCOC(=O)C1C(=O)NCC1c1ccccc1 (configuration not stated) 109%
CCN(CC)CCNS(=O)(=O)c1ccc(/C=C/C(=O)O)cc1 98.4%
Cc1ccc(S(=O)(=O)NCC(=O)N(CC(=O)NCC2CCCO2)c2cccc(F)c2)cc1 (configuration not stated) 114%
CCN(CC)CCCNC(=O)c1c(O)c2cc(F)cc3c2n(c1=O)C(C)CC3 (configuration not stated) 88.3%
CCOc1ccc(S(=O)(=O)N2CCC(C(=O)NCC(=O)Nc3cccc(Cl)c3C)CC2)cc1 93.8%
CS(=O)(=O)Nc1ccccc1C(=O)OCC(=O)NC1CC1 106%
Cc1ccccc1NC(=O)C(C)c1ccc(-c2ccccc2)c(F)c1 (configuration not stated) 97.8%
Cc1nnc(CN(C)Cc2cn[nH]c2-c2ccc(-c3ccccc3)cc2)o1 108%
Cc1c(Cl)c([N+](=O)[O-])nn1Cc1ccc(C(=O)N/N=C\c2cc(Cl)ccc2O)o1 99.4%
Cn1cccc1C(=O)OCC(=O)c1ccc(Br)s1 100%
COc1ccc(/C(C)=N/N2CCOCC2)c(O)c1 104%
CCOC(=O)c1ccccc1NC(=O)c1c(N)n(C)c(=O)[nH]c1=O 87.3%
COc1ccc(S(=O)(=O)N(C)C[C@@H]2Oc3ccc(NS(=O)(=O)c4cn(C)cn4)cc3C(=O)N([C@@H](C)CO)C[C@@H]2C)cc1 91.3%
Cc1ccc(C(=O)Nc2ccn(C)n2)cc1 102%
COc1cccc(C(=O)Nc2cc3c(cc2Br)OCCCO3)c1 92%
CC1(C)C(=O)C2(CCCCC2)C(=O)OC1c1cccs1 (configuration not stated) 103%
Cc1cc(C)c(NC(=S)N2CCCC2C(=O)O)c(C)c1 (configuration not stated) 102%
